This passage reports composite z-score results from PubChem BioAssay.

The nature of the first assay: small molecules captured by biotinylated probe aFSTL3 – biochemical, small-molecule microarray, fluorescence 635/667, stem cell growth factor project, primary screen (AID 1064).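 Further: measures binding of the biotinylated anti-FSTL3 antibody to printed compounds.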 Conditions: higher = more signal.
Take `CCC(CC)C(O)C1C=CC2C(=O)N(c3ccccc3)C(=O)C2N1Nc1ccc(C(C)C)cc1` (stereo unspecified): the composite z-score was found to be 0.251. In turn, `C=C(C)C1CCC(C(O)C2C=CC3C(=O)N(C)C(=O)C3N2N2CCCCC2)CC1` (stereo unspecified) had a composite z-score of 0.207. Take `O=C1NC(=O)C2C1C=CC(C(O)c1cccc3ccccc13)N2Nc1ccc(Cl)cc1Cl` (stereo unspecified): the composite z-score stood at 0.475. In turn, `C=CCOC(=O)[C@H]1[C@@H]2C(=O)O[C@@H](c3ccccc3)[C@@H](c3ccccc3)N2[C@@H](c2ccc(OCCOC(=O)[C@@H]3C[C@@H]4C(=O)N[C@@H](CCCCN(C)C)C(=O)N4[C@@H]3c3ccc(O)cc3)cc2)[C@]12C(=O)Nc1ccccc12` showed a composite z-score of -0.0613. Consider `CCOC(=O)C1=CC[C@@H](c2ccccc2C(F)(F)F)N(S(=O)(=O)c2ccc(C)cc2)[C@H]1c1ccc(C#N)cc1`, for which the composite z-score is -0.0042.

Regarding `CCCNC(=O)[C@@H]1c2ccccc2C(=O)N(C(C)C)[C@H]1c1ccc(CO)cc1`, the composite z-score came out at 0.277.

The nature of another assay: binders from COS7 lysate, DM2A8 probe, primary screen, torsin A project, cell lysate, small-molecule microarray, fluorescence 635/667 (AID 1065). Conditions: higher = more signal, COS7 lysate expressing mutant human TOR1A.
Compound `C=C(/C(=C/C[C@H](OC(C)=O)c1ccccc1OCCO)c1cc(C(=O)OC)ccc1OC)C(C)C` yielded a composite z-score of -0.415. Still for that read-out and setting: the figure for `C[N+](C)(C)CCCC[C@@H]1NC(=O)[C@H]2C[C@@H](C(=O)NCCCCCCN)[C@@H](c3ccc(O)cc3)N2C1=O` is 0.713; for `COc1ccccc1CN1C(=O)c2ccccc2[C@](Cc2ccccc2I)(C(=O)NCC(F)(F)F)[C@@H]1c1ccc(CO)cc1` it is 0.847. The same measure, in the same setting: the figure for `O=C(NCc1ccccc1)[C@@H]1c2ccccc2C(=O)N(Cc2ccccc2C(F)(F)F)[C@H]1c1ccc(CO)cc1` is 0.55. The compound `COC(=O)[C@H](Cc1ccccc1)N1CC(/C=C/C2CC2)=C[C@H]1[C@H](O)Cc1ccccc1` showed a composite z-score of 0.177. Regarding `CCOC(=O)C1=CC[C@@H](c2ccc(OCc3ccccc3)c(OC)c2)N(S(=O)(=O)c2ccc(C)cc2)[C@H]1c1ccc(SC)cc1`, the composite z-score is 0.718. On the same count and under the same terms, as for `COc1cccc(/C=C/C=O)c1`, the figure is 0.187; as for `CC(=O)NCCCC[C@@H]1NC(=O)[C@H]2C[C@@H](C(=O)NCCCC[N+](C)(C)C)[C@@H](c3cccc(OCCO)c3)N2C1=O`, 1.86; as for `O=C1C2C=CC(C(O)c3ccccc3)N(Nc3ccccc3F)C2C(=O)N1c1ccccc1` (stereo unspecified), 0.932.

In turn, `CCOC(=O)C[C@H]1[C@H](OC(=O)c2ccccc2-c2ccccc2)[C@@H](NC(=O)c2ccc(-c3ccccc3)cc2)c2cc(OCCCO)ccc2N1C(=O)c1ccc2ccccc2n1` came in with a composite z-score of 0.286. Compound `CO[C@]12C=C(Br)[C@@H](C[C@@H]1c1cccc(C)c1)[C@@]1(CO1)C2=O` registered a composite z-score of 0.0322.

In turn, `[N-]=[N+]=Nc1ccccc1[C@@H]1OC(c2ccc(OCCCO)cc2)=N[C@]1(Cc1ccccc1)C(=O)NCC(O)CO` (stereo partly specified) gave a composite z-score of 2.11. With `COc1ccc([Si](C)(C)[C@@H]2[C@@H](CCn3cc([C@H](O)c4ccccc4)nn3)O[C@]3(C(=O)N(Cc4ccc(N5CCC5=O)cc4)c4ccccc43)[C@H]2C)cc1`, the composite z-score is -0.163. On to `C=CCC(OC(C)=O)[C@@H]1[C@@H](N(Cc2ccc(-c3cccc(C(F)(F)F)c3)o2)C(=O)c2ccc(C)cc2)c2cc(OCCCO)ccc2N1C(=O)c1ccc2ccccc2c1` (stereo partly specified), for which the composite z-score amounted to 0.462. The same measure, in the same setting: as for `C=CCC(OC(C)=O)[C@@H]1[C@@H](N(Cc2cccc3ccccc23)C(=O)Cc2ccc(F)cc2)c2cc(OCCCO)ccc2N1C(=O)c1ccc2ccccc2n1` (stereo partly specified), the figure is -0.0938; as for `C[C@H]1NC(=O)[C@@]23C(=O)N[C@@H](Cc4ccccc4)C2[C@H](C)[C@@]2(C)O[C@H]2C3/C=C/C/C=C\CNC(=O)[C@H](Cc2ccccc2)NC1=O` (stereo partly specified), 0.0198. In turn, `CCCCCCCCCCC(O)C1C=CC2C(=O)N(C)C(=O)C2N1Nc1ccc([N+](=O)[O-])cc1[N+](=O)[O-]` (stereo unspecified) displayed a composite z-score of -0.254. The compound `NCCCCCCNC(=O)[C@@H]1C[C@@H]2C(=O)N[C@@H](CCCCN)C(=O)N2[C@@H]1c1cccc(OCCO)c1` yielded a composite z-score of 1.81. Still for that read-out and setting: as for `N#Cc1ccc(C(O)C2C=CC3C(=O)N(c4ccccc4)C(=O)C3N2Nc2ccccc2)cc1` (stereo unspecified), the figure is 0.0518; as for `CC1=C([C@H](O)CCc2ccccc2)[C@H](CO)[C@@H]2C(=O)N(C)C(=O)[C@@H]2C1`, 0.388. Same read-out and setting: the figure for `CCOC(=O)C1=CC[C@@H](c2cccc(Cl)c2)N(S(=O)(=O)c2ccc(C)cc2)C1` is 0.627. The compound `COCCOC(=O)N1C(=O)[C@@]2(c3cc(C#Cc4ccc(OC)cc4)ccc31)[C@H](C(=O)Nc1nc3ccccc3s1)[C@H]1C(=O)O[C@H](c3ccccc3)[C@H](c3ccccc3)N1[C@@H]2c1ccc(O)cc1` showed a composite z-score of -0.164. The same measure, in the same setting: the figure for `COc1ccc(C#Cc2ccc3c(c2)[C@]2(C(=O)N3)[C@H](c3ccc(O)cc3)N3[C@H](c4ccccc4)[C@H](c4ccccc4)OC(=O)[C@H]3[C@@H]2C(=O)O)cc1` is 0.413; for `CC(C)C[C@@H]1NC(=O)[C@@H]2C[C@H](C(=O)NCCCCCN)[C@H](c3ccc(O)cc3)N2C1=O` it is 0.174. Same read-out and setting: the figure for `CN1C(=O)C2C=CC(C(O)c3ccc(F)cc3)N(Nc3ccccc3)C2C1=O` (stereo unspecified) is -0.286; for `CCC[C@@H]1C[C@@]1(CCC)[C@@H](NC(=O)OCc1ccccc1)c1ccc(-c2ccccc2)cc1` it is -0.602. The same measure, in the same setting: as for `COc1ccc(NC(=O)O[C@H]2[C@H](OC(=O)Nc3ccccc3)[C@H](OC(=O)Nc3ccccc3)[C@@H](OC)O[C@@H]2CO)cc1`, the figure is 1.

With `CC(C)[Si](C#C[Si](C(C)C)(C(C)C)C(C)C)(O[C@H](C)c1cn([C@H](CO)Cc2ccccc2)nn1)C(C)C`, the composite z-score was 0.585. As to `[N-]=[N+]=NCc1ccccc1[C@@H]1OC(c2ccc(OCCCO)cc2)=N[C@]1(CCS(=O)(=O)c1ccccc1)C(=O)NCC(O)CO` (stereo partly specified), the composite z-score was 0.92. `CCC(CC)C(O)C1C=CC2C(=O)N(c3ccccc3)C(=O)C2N1Nc1ccc(C(C)C)cc1` (stereo unspecified): the composite z-score is -0.207. Consider `C=C(C)C1CCC(C(O)C2C=CC3C(=O)N(C)C(=O)C3N2N2CCCCC2)CC1` (stereo unspecified), for which the composite z-score is -0.222. For `O=C1NC(=O)C2C1C=CC(C(O)c1cccc3ccccc13)N2Nc1ccc(Cl)cc1Cl` (stereo unspecified), the composite z-score is -0.974. The same measure, in the same setting: the figure for `C=CCOC(=O)[C@H]1[C@@H]2C(=O)O[C@@H](c3ccccc3)[C@@H](c3ccccc3)N2[C@@H](c2ccc(OCCOC(=O)[C@@H]3C[C@@H]4C(=O)N[C@@H](CCCCN(C)C)C(=O)N4[C@@H]3c3ccc(O)cc3)cc2)[C@]12C(=O)Nc1ccccc12` is 0.639; for `CCOC(=O)C1=CC[C@@H](c2ccccc2C(F)(F)F)N(S(=O)(=O)c2ccc(C)cc2)[C@H]1c1ccc(C#N)cc1` it is 0.0813; for `CCCNC(=O)[C@@H]1c2ccccc2C(=O)N(C(C)C)[C@H]1c1ccc(CO)cc1` it is -0.638.
